This passage reports cell viability results from the supplement of paper PMC10981050.

Structures are written as SMILES.

This assay relates to OCI-AML2. Briefly: cell viability relative to vehicle control; higher = less cytotoxic. The following applies: 10 µM; SRSF2 genotype: wt/wt. The essentials:
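CRISPR-edited mutant clones and isogenic wild-type clones from four leukaemia lines were screened against Selleck bioactive, kinase and epigenetic probe libraries, with identity-inconsistent compounds excluded. Each compound was acoustically dispensed at a single 10 µM dose into 384-well plates holding 2000 cells in 50 µL medium per well. After 48 h the supernatant was removed and CellTiter-Glo luminescence was read. Viability was expressed as percent of the on-plate vehicle control and analysed in Genedata Screener.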
Take `COc1ccc(/C=C/C(=O)C2(C(=O)/C=C/c3ccc(OC)c(OC)c3)CCCCC2)cc1OC`: the cell viability was determined as 0.43%.

On to `Cc1ccc(C)c(OCCCC(C)(C)C(=O)O)c1` [Gemfibrozil (Lopid)], for which the cell viability turned out to be 110%.

On to `NC(=O)c1cccc(-c2cccc(OC(=O)NC3CCCCC3)c2)c1`, for which the cell viability was determined as 96.4%.

As for `NC(=O)c1noc([C@H](CCCC2CCCCC2)CC(=O)NO)n1`, the cell viability is 40.7%.

Take `COC(=O)Nc1nc2cc([S+]([O-])c3ccccc3)ccc2[nH]1` (stereo unspecified) [Oxfendazole]: the cell viability came to 78%.

Regarding `Cc1cnc(C(=O)NCCc2ccc(S(=O)(=O)NC(=O)NC3CCCCC3)cc2)cn1` [Glipizide (Glucotrol)], the cell viability came out at 97.4%.

In the case of `CC(C)c1nc(N(C)S(C)(=O)=O)nc(-c2ccc(F)cc2)c1/C=C/[C@@H](O)C[C@@H](O)CC(=O)O` [Rosuvastatin Calcium], the cell viability worked out at 102%.

Take `COc1ccc(-c2coc3cc(O)ccc3c2=O)cc1` [Formononetin (Formononetol)]: the cell viability was determined as 80.2%.

On to `COc1ccc(OC)c(C2C(C#N)=C(N)Oc3n[nH]c(-c4ccc5ccccc5c4)c32)c1` (stereo unspecified), for which the cell viability is 106%.

Take `CCN1C(=O)CNc2ncc(-c3ccc(-c4nc[nH]n4)nc3C)nc21`: the cell viability was determined as 16.1%.

Turning to `CN(C)c1ccc2nc3c(C(=O)O)cc(=O)c(O)c-3oc2c1` [Gallocyanine], the cell viability came to 78.8%.
